PubChem BioAssay AID1159580 (chemical genetic matrix, 2015)
The campaign covered roughly 5,500 compounds. About 2,000 (36%) were called active. Not shown: some 18% with an inconclusive outcome. Rule as the data show it: active = normalized growth mostly below about 0.91 (no sharp cut-off); inconclusive = no clear call, values can overlap the other calls; inactive = mostly above about 0.92. The list shows a part of the results.

Experiment: chemical genetic growth profiling, strain panel (AID 1159580);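 also: tested at 20 µM; growth read once vehicle control cultures reached saturation at 30 °C; 1 = growth at the plate median or of vehicle wells; lower values mean less growth of the strain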
Conditions: growth OD

Measured: normalized growth

Cc1c(NC(=O)c2cccnc2)c(=O)n(-c2ccccc2)n1C
inactive: S. cerevisiae deletion strains, locus YJR066W, strain TOR1, active compounds read low 0.958 | S. cerevisiae deletion strains, locus YJR075W, strain HOC1, active compounds read low 0.99 | S. cerevisiae deletion strains, locus YKL009W, strain mrt4, active compounds read low 0.958 | S. cerevisiae deletion strains, locus YKL068W, active compounds read low 0.99 | S. cerevisiae deletion strains, locus YKL085W, strain MDH1 (second series), active compounds read low 0.988 | S. cerevisiae deletion strains, locus YKL085W, strain MDH1, active compounds read low 0.988 | S. cerevisiae deletion strains, locus YKL160W, strain elf1, active compounds read low 1.02 | S. cerevisiae deletion strains, locus YKL190W, strain CNB1, active compounds read low 0.989 | S. cerevisiae deletion strains, locus YKR001C, strain vps1, active compounds read low 0.991 | S. cerevisiae deletion strains, locus YKR026C, strain gcn3, active compounds read low 0.997 | S. cerevisiae deletion strains, locus YKR091W, strain srl3, active compounds read low 1 | S. cerevisiae deletion strains, locus YLL001W, strain dnm1, active compounds read low 0.986 | S. cerevisiae deletion strains, locus YLL026W, active compounds read low 0.993 | S. cerevisiae deletion strains, locus YLL041C, strain sdh2, active compounds read low 0.996 | S. cerevisiae deletion strains, locus YLR027C, strain aat2, active compounds read low 1 | S. cerevisiae deletion strains, locus YLR039C, strain RIC1, active compounds read low 0.974 | S. cerevisiae deletion strains, locus YLR058C, strain SHM2, active compounds read low 0.982 | S. cerevisiae deletion strains, locus YLR102C, strain apc9, active compounds read low 0.989 | S. cerevisiae deletion strains, locus YLR113W, strain HOG1, active compounds read low 1.06 | S. cerevisiae deletion strains, locus YLR221C, strain rsa3, active compounds read low 1.01 | S. cerevisiae deletion strains, locus YLR258W, strain gsy2, active compounds read low 0.997 | S. cerevisiae deletion strains, locus YLR262C, strain YPT6 (second series), active compounds read low 1.02 | S. cerevisiae deletion strains, locus YLR262C, strain YPT6, active compounds read low 0.961 | S. cerevisiae deletion strains, locus YLR268W, strain sec22, active compounds read low 0.982 | S. cerevisiae deletion strains, locus YLR320W, strain mms22, active compounds read low 1 | S. cerevisiae deletion strains, locus YLR330W, strain CHS5, active compounds read low 1 | S. cerevisiae deletion strains, locus YLR342W, strain FKS1 (second series), active compounds read low 1.09 | S. cerevisiae deletion strains, locus YLR342W, strain FKS1, active compounds read low 1 | S. cerevisiae deletion strains, locus YLR357W, strain rsc2, active compounds read low 0.963 | S. cerevisiae deletion strains, locus YLR370C, strain arc18, active compounds read low 1 | S. cerevisiae deletion strains, locus YLR371W, strain rom2, active compounds read low 0.998 | S. cerevisiae deletion strains, locus YLR384C, strain iki3, active compounds read low 0.999 | S. cerevisiae deletion strains, locus YLR418C, strain cdc73, active compounds read low 1.01 | S. cerevisiae deletion strains, locus YML016C, strain PPZ1, active compounds read low 0.994 | S. cerevisiae deletion strains, locus YML032C, strain rad52, active compounds read low 0.971 | S. cerevisiae deletion strains, locus YML120C, strain ndi1, active compounds read low 1.02 | S. cerevisiae deletion strains, locus YML124C, strain tub3, active compounds read low 0.999 | S. cerevisiae deletion strains, locus YMR058W, strain fet3, active compounds read low 1 | S. cerevisiae deletion strains, locus YMR078C, strain ctf18, active compounds read low 0.984 | S. cerevisiae deletion strains, locus YMR125W, strain sto1, active compounds read low 0.969 | S. cerevisiae deletion strains, locus YMR129W, active compounds read low 0.997 | S. cerevisiae deletion strains, locus YMR205C, strain PFK2, active compounds read low 0.959 | S. cerevisiae deletion strains, locus YMR223W, strain ubp8, active compounds read low 1.02 | S. cerevisiae deletion strains, locus YMR231W, strain pep5, active compounds read low 1 | S. cerevisiae deletion strains, locus YMR263W, strain SAP30, active compounds read low 0.987 | S. cerevisiae deletion strains, locus YMR307W, strain GAS1, active compounds read low 0.961 | S. cerevisiae deletion strains, locus YNL067W, strain RPL9B, active compounds read low 0.971 | S. cerevisiae deletion strains, locus YNL071W, strain lat1, active compounds read low 1.01 | S. cerevisiae deletion strains, locus YNL153C, strain GIM3, active compounds read low 0.952 | S. cerevisiae deletion strains, locus YNL183C, strain NPR1, active compounds read low 0.967 | S. cerevisiae deletion strains, locus YNL209W, strain ssb2, active compounds read low 1.01 | S. cerevisiae deletion strains, locus YNL233W, strain BNI4, active compounds read low 0.941 | S. cerevisiae deletion strains, locus YNL248C, strain rpa49, active compounds read low 1.01 | S. cerevisiae deletion strains, locus YNL250W, strain rad50, active compounds read low 0.975 | S. cerevisiae deletion strains, locus YNL271C, strain bni1, active compounds read low 0.991 | S. cerevisiae deletion strains, locus YNL298W, strain CLA4, active compounds read low 0.997 | S. cerevisiae deletion strains, locus YNL307C, strain MCK1, active compounds read low 0.995 | S. cerevisiae deletion strains, locus YNL322C, strain KRE1 (second series), active compounds read low 0.995 | S. cerevisiae deletion strains, locus YNL322C, strain KRE1, active compounds read low 0.996 | S. cerevisiae deletion strains, locus YNR049C, strain mso1, active compounds read low 0.997 | S. cerevisiae deletion strains, locus YNR052C, strain pop2, active compounds read low 0.996 | S. cerevisiae deletion strains, locus YOL006C, strain TOP1, active compounds read low 0.928 | S. cerevisiae deletion strains, locus YOL012C, strain htz1 0.85 | S. cerevisiae deletion strains, locus YOL147C, strain pex11, active compounds read low 1 | S. cerevisiae deletion strains, locus YOR001W, strain rrp6, active compounds read low 1.01 | S. cerevisiae deletion strains, locus YOR061W, strain CKA2, active compounds read low 0.969 | S. cerevisiae deletion strains, locus YOR069W, strain VPS5, active compounds read low 1 | S. cerevisiae deletion strains, locus YOR070C, strain gyp1, active compounds read low 1 | S. cerevisiae deletion strains, locus YOR080W, strain dia2, active compounds read low 0.99 | S. cerevisiae deletion strains, locus YOR083W, strain WHI5, active compounds read low 1.02 | S. cerevisiae deletion strains, locus YOR106W, strain vam3, active compounds read low 1.01 | S. cerevisiae deletion strains, locus YOR136W, strain idh2, active compounds read low 0.983 | S. cerevisiae deletion strains, locus YOR144C, strain elg1, active compounds read low 0.994 | S. cerevisiae deletion strains, locus YOR184W, strain ser1, active compounds read low 0.985 | S. cerevisiae deletion strains, locus YOR231W, strain MKK1, active compounds read low 1.05 | S. cerevisiae deletion strains, locus YOR265W, strain rbl2, active compounds read low 0.993 | S. cerevisiae deletion strains, locus YOR270C, strain vph1, active compounds read low 1 | S. cerevisiae deletion strains, locus YOR290C, strain snf2, active compounds read low 0.98 | S. cerevisiae deletion strains, locus YOR316C, strain cot1, active compounds read low 0.986 | S. cerevisiae deletion strains, locus YPL051W, strain arl3, active compounds read low 1.01 | S. cerevisiae deletion strains, locus YPL078C, strain atp4, active compounds read low 1.01 | S. cerevisiae deletion strains, locus YPL106C, strain sse1, active compounds read low 0.992 | S. cerevisiae deletion strains, locus YPL240C, strain hsp82, active compounds read low 0.995 | S. cerevisiae deletion strains, locus YPL256C, strain CLN2, active compounds read low 1.03 | S. cerevisiae deletion strains, locus YPR119W, strain clb2, active compounds read low 0.985 | S. cerevisiae deletion strains, locus YPR141C, strain kar3, active compounds read low 0.99 | S. cerevisiae deletion strains, locus YPR163C, strain tif3, active compounds read low 0.996 | S. cerevisiae deletion strains, locus YPR167C, strain met16, active compounds read low 0.991 | S. cerevisiae deletion strains, strain wtn01, active compounds read low 1.02 | S. cerevisiae strains, strain wild type, active compounds read low 0.983
